Screening results as filed in PubChem BioAssay.
L3MBTL1 inh: qHTS Assay for the Inhibitors of L3MBTL1 | AID 485360, 2010 | AlphaScreen L3MBTL1–H3K9me1 peptide binding | Potency, µM (doses to about 57.1 µM), without a hit: top-dose activity, negative = inhibition, hits mostly inhibitors | Lethal(3)malignant brain tumor-like protein 1 (Homo sapiens), Q9Y468 | 230,000 compounds, 0.66% hits; also: potency is read from the fitted curve at half-maximal effect; % is scaled to controls: 0 for no effect and ±100 for the full control effect; nearly all actives have a fitted effect of over 60% in size
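AlphaScreen proximity signal between nickel-chelate acceptor and streptavidin donor beads (final 10 ug/mL) reports binding of 50 nM L3MBTL1 to 75 nM biotin-H3 K9me1 peptide; complex incubated with compounds 30 min at room temperature; cefsulodin titration as control.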
BAZ2B block: qHTS Assay for Inhibitors of BAZ2B; AlphaScreen BAZ2B-H3K14Ac peptide displacement; AID 504333, 2011; 360,000 compounds, 4.4% hits; Bromodomain adjacent to zinc finger domain protein 2B (Homo sapiens), Q9UIF8; Potency, µM (titrated, usually from 114 µM), for the others: at the highest dose activity change, negative = inhibition, hits mostly inhibitors; also: potency is read from the fitted curve at half-maximal effect; % is scaled to controls: 0 for no effect and ±100 for the full control effect; nearly all actives have a fitted effect of over 60% in size
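AlphaScreen luminescence quantifies BAZ2B engagement of H3K14Ac peptide; the protein and biotinylated peptide are both at 50 nM final, buffer PBS pH 7.4 with 0.01% Tween-20, all steps at room temperature.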
JMJD2A Tudor: qHTS Assay for Inhibitors of JMJD2A-Tudor Domain. Lysine-specific demethylase 4A (Homo sapiens), O75164. AlphaScreen JMJD2A-Tudor / H3K4me3 peptide binding. Potency, µM (doses to about 114 µM), inactives show at the top dose activity change, negative = inhibition, hits mostly inhibitors. 390,000 compounds, 4.4% hits. AID 504339, 2011; also: potency is read from the fitted curve at half-maximal effect; % is scaled to controls: 0 for no effect and ±100 for the full control effect; nearly all actives have a fitted effect of over 50% in size
PI5P4Ka inh: qHTS for Inhibitors of phosphatidylinositol 5-phosphate 4-kinase (PI5P4K). Phosphatidylinositol 5-phosphate 4-kinase type-2 alpha (Homo sapiens), P48426. PI5P4Kalpha enzyme, ADP-Glo luminescence, 60 min; stronger effect = lower value. max response, %. 330,000 compounds, 1.2% hits. AID 652105, 2013; active = max response of -50% or lower; inconclusive = between -30% and -50%; inactive = -30% or higher; also: value at the top dose of about 77 µM; % is scaled to controls: 0 for no effect and ±100 for the full control effect
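Single end-point luminescence (ADP-Glo) quantified ADP from PI5P4Kalpha turnover; ATP 5 microM final, 1 h at RT, 0.1% CHAPS and 0.28 mM EGTA in HEPES pH 7.4.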
G9a inh: qHTS Assay for Inhibitors of Histone Lysine Methyltransferase G9a; Histone-lysine N-methyltransferase EHMT2 (Homo sapiens), Q96KQ7; G9a H3K9 monomethylation, AlphaScreen, 2 h; Potency, µM (titrated, usually from 102 µM), without a hit: at the highest dose activity, negative = inhibition, actives largely listed as inhibitors; 350,000 compounds, 8.8% hits; AID 504332, 2011; also: potency is read from the fitted curve at half-maximal effect; % is scaled to controls: 0 for no effect and ±100 for the full control effect; nearly all actives have a fitted effect of over 75% in size
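Step 1: enzyme (final 20 nM) with compound, 15 min RT. Step 2: substrate peptide 500 nM and SAM 20 uM, 2 h RT. Step 3: anti-H3K9me1 antibody and AlphaScreen beads, 10 min, then plate read.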
HP1b chromo inh: HTS for Inhibitors of HP1-beta Chromodomain Interactions with Methylated Histone Tails; Chromobox protein homolog 1 (Homo sapiens), P83916; AlphaScreen HP1-beta / biotin-H3K9me3 peptide binding; Potency, µM (top dose mostly 114 µM), inactives show top-dose activity change, negative = inhibition, hits mostly inhibitors; 390,000 compounds, 0.56% hits; also: potency is read from the fitted curve at half-maximal effect; nearly all actives have a fitted effect of over 70% in size
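Compound inhibition of the preformed complex between 50 nM HP1-beta and 50 nM biotinylated H3K9me3 peptide was read by AlphaScreen. Buffer was PBS pH 7.4 with 0.01% Tween-20. Incubations ran 30 min at room temperature, with 10 ug/mL donor/acceptor beads.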
Numbers without * were called inactive; ? = inconclusive; . = no result given; [ ] = another dose, or the depositor's remark. Compounds with a hit are over-represented: about 11% of the library has one in this group of screens. Unless noted, calls follow the shape of the dose curve; as a rule, active = well fitted inhibition curve with a large enough effect; inconclusive = small, poorly fitted or top-dose-only effect; inactive = no such curve, though single readings can be large or run the other way.

SMILES	L3MBTL1 inh	BAZ2B block	JMJD2A Tudor	PI5P4Ka inh	G9a inh	HP1b chromo inh
O=C(CNC(=O)c1ccco1)OCC(=O)c1ccc2c(c1)CCCC2	-6%	-3%[57.1 µM]	-25%	.	50µM*	1%
O=C(NCc1ccc(Cl)cc1)NC1COc2ccccc2C1 (stereo not given)	.	3%	-9%	.	20%[59 µM]	15%[57 µM]
CC(C)(C)C1CCc2onc(C(=O)Nc3ccc(F)cc3F)c2C1 (stereo not given)	6%	7%	2%	.	19%[59 µM]	64%
O=C(NCc1ccccc1)c1ccc(NC(=O)C2CCCO2)cc1 (stereo not given)	.	-31%	-6%	1	20µM*	36%
O=C(c1cc(-c2cccc(Cl)c2)on1)N1CCCCCC1	.	26%	40%	-11	18%	65%
O=C1CCCC2=C1Sc1ccc(Cl)cc1N2	-7%	?	-13%	-10	4%[59 µM]	20%
C=CCNCCOCCSc1ccc(Cl)cc1	8%	?	3.2µM*	5	7.9µM*	?
COc1cccc(OC)c1OCCNCCO	?	2%	-3%	-4	5%[59 µM]	45%
Cc1ccc(-c2ccc(CCC(=O)O)n2-c2ccc(C)c(Cl)c2)cc1	.	?	?	.	13µM*	-19%
COc1ccc(NCCNc2ccc(OC)cc2)cc1	-26%	50µM*	?	.	9%[0.0925 µM]	-18%
CC1(C)CC(=S)Nc2ccccc2S1	-2%	-7%	-32%	.	7.9µM*	?
CC(=O)OCCNc1cc(N2CCN(C)CC2)c2noc3c2c1C(=O)c1ccccc1-3	?	40µM*	50µM*	-6	?	-12%
Cc1cc(C)cc(C(=O)NC(CC(N)=O)c2ccc(NCC3CC3)c([N+](=O)[O-])c2)c1 (stereo not given)	?	5%[57.1 µM]	-12%	0	79µM*	33%
Cc1cc(C)cc(OCC(=O)N(C)CC(=O)Nc2ccc(N3CCOCC3)cc2)c1	-10%	5%	-6%	-4	35µM*	24%
Cc1cccc(CNC(=O)CCCN2C(=O)COc3ccc(C)cc32)c1	.	-1%	-19%	.	10%[59 µM]	-3%
Cc1cc(C(=O)COc2ccc([N+](=O)[O-])cc2)c(C)n1C1CC1	-20%	-15%	-11%	-14	-20%	23%
CCc1nnc(NC(=O)CSc2ccc(-c3ccc(-n4cccn4)cc3)nn2)s1	0%	12%	-4%	-1	10µM*	31%
Oc1ccc2ccccc2c1/C=N/c1nccs1	-21%	?	-13%[57.1 µM]	3	?	-17%
CCC(C)N1CCN(S(=O)(=O)c2ccc(NC(C)=O)cc2)CC1 (stereo not given)	4%	56µM*	22µM*	10	20µM*	?
O=C(Cn1nc2c(cc1=O)CCCC2)Nc1ccccc1C(F)(F)F	.	5%	-10%	.	8%[59 µM]	19%[57 µM]
O=C1C(=O)N(c2ccccn2)C(c2ccc(F)cc2)/C1=C(/O)c1ccc(Br)cc1 (stereo not given)	-6%[2.29 µM]	-1%	-16%	-4	14%[0.501 µM]	17%
COc1ccc2c(c1)c(=O)oc1cc(OCC(=O)N3CCC(C)CC3)ccc12	?	?	50µM*	.	8.9µM*	-45%
N#Cc1cccc(NC(=O)N2CC[C@@]3(CCCN(C(=O)c4cccc(F)c4)C3)C2)c1	.	.	.	.	2%[12.7 µM]	.
O=C(Nc1nnc(-c2ccccc2Cl)o1)c1ccc(S(=O)(=O)N2CCCCCC2)cc1	13%	7%	-12%	-20	-4%	52%
CCOc1ccc(Nc2ncnc3c2cnn3Cc2ccccc2)cc1	0%	?	-17%	.	-38%[59 µM]	9%
Cc1cccc(N2CCN(C(=O)c3ccc4c(c3)N(Cc3cccc(Cl)c3)C(=O)c3ccccc3S4=O)CC2C)c1 (stereo not given)	.	-18%	-19%	.	?	40%
